13 molecules from PubChem BioAssay (Tox21) can be followed below.

A short description of assay [1]: qHTS assay to identify small molecule agonists of H2AX (AID 1224845; active = well fitted activation curve with a large enough effect in the signal ratio in the repeat runs, not every such curve was filed as active; the % refers to the signal ratio). A digest of the protocol:
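Wild-type CHO-K1 cells plated overnight, then exposed 3 hr at 37C to compounds at 15 concentrations (0.76% DMSO). Lysed, then HTRF anti-pH2AX(S139)-cryptate/anti-H2AX-d2 detection after 24 hr at room temperature; emissions 665 and 620 nm.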

Assay [2] in a line: qHTS assay to identify small molecule agonists of the hypoxia (HIF-1) signaling pathway (AID 1224846; active = well fitted activation curve with a large enough effect in the signal ratio in the repeat runs, not every such curve was filed as active; the % refers to the signal ratio). A digest of the protocol:
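Cell line: CellSensor HRE-bla ME-180; 2,000 cells/well; 0.5% dialyzed FBS; 5 h preincubation; DMSO compound pin transfer; 17 h, 37C, 5% CO2; CCF4-AM added; bla FRET signal scored for activation.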

A short description of assay [3]: qHTS assay to identify small molecule agonists of H2AX - cell viability counter screen (AID 1224847; calls by dose curve; also: nearly all actives have a fitted effect of over 30% in size; also: potency is read from the fitted curve at half-maximal effect). The gist of the method: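 Counter-screen for viability: CellTiter-Glo ATP luminescence read after 3 h compound treatment (15-point titration, 0.76% DMSO final) of CHO-K1 cells at 37C, with 30 min room-temperature reagent incubation.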
Assay [4] can be described thus: qHTS assay to identify small molecule agonists of the estrogen related receptor (ERR) signaling pathway from Tox21 library (AID 1224849; calls by dose curve; also: nearly all actives have a fitted effect of over 15% in size). To be noted: ERR reporter cell line, ONE-Glo luciferase, 18 h; at 92.4 µM (top of the series) unless noted. The gist of the method: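 ERR cells, 6 h pre-incubation 37 C/5% CO2; cpd in DMSO pinned; 18 h 37 C; ONE-Glo added, 30 min RT; luminescence read. Agonist mode, qHTS.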

A short description of assay [5]: qHTS RealTime-Glo MT Cell Viability Assay in HEK293 cells - 32 hour (AID 1224868). Also: nearly all actives have a fitted effect of over 50% in size. Also: potency is read from the fitted curve at half-maximal effect. A digest of the protocol: (§1)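 Cells + reagent dispensed (600 cells/well, HEK293) → 5 h at 37 C/5% CO2 → 23 nL compound in DMSO pinned → 40 h at 37 C → luminescence read at 0, 8, 16, 24, 32, 40 h.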
Assay [6] can be described thus: A CellTox Green Cytotoxicity Assay to monitor cytotoxicity in HEK293 cells - 0 hour (AID 1224869). Also: nearly all actives have a fitted effect of over 50% in size. The gist of the method: (§2)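 Nonlytic real-time cytotoxicity: HEK293 + CellTox Green reagent plated, 5 h preincubation, pintool compound addition (23 nL in DMSO), 37 C for 40 h, fluorescence measured at successive time points.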
A short description of assay [7]: qHTS RealTime-Glo MT Cell Viability Assay in HepG2 cells - 40 hour (AID 1224870). Also: nearly all actives have a fitted effect of over 50% in size. A digest of the protocol:
(§3)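 HepG2 cells mixed with RealTime-Glo MT reagents (NanoLuc plus cell-permeant prosubstrate) were seeded at 600 cells/well, incubated 5 h at 37 C/5% CO2, then pinned with compounds in DMSO; nonlytic luminescence tracked viability during 40 h treatment.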

Assay [8] can be described thus: A CellTox Green Cytotoxicity Assay to monitor cytotoxicity in HEK293 cells - 40 hour (AID 1224871). Also: nearly all actives have a fitted effect of over 45% in size. Also: potency is read from the fitted curve at half-maximal effect. A digest of the protocol:
as §2

Assay [9] can be described thus: qHTS RealTime-Glo MT Cell Viability Assay in HEK293 cells - 16 hour (AID 1224872). Also: nearly all actives have a fitted effect of over 50% in size. Also: potency is read from the fitted curve at half-maximal effect. The gist of the method:
as §1

The nature of assay [10]: qHTS RealTime-Glo MT Cell Viability Assay in HepG2 cells - 8 hour (AID 1224873). Also: nearly all actives have a fitted effect of over 55% in size. The gist of the method: as §3
Assay [11] can be described thus: qHTS RealTime-Glo MT Cell Viability Assay in HEK293 cells - 40 hour (AID 1224874). Also: nearly all actives have a fitted effect of over 50% in size. Also: potency is read from the fitted curve at half-maximal effect. The note with it: RealTime-Glo luminescence; max response: stronger effect = lower value. The gist of the method:
(§4)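 Cells were seeded together with NanoLuc luciferase and a prosubstrate that viable cells reduce to a luciferase substrate. After a 5 h incubation at 37 C/5% CO2, compounds were added and luminescence was measured repeatedly during 40 h of treatment.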

Assay [12] in a line: A CellTox Green Cytotoxicity Assay to monitor cytotoxicity in HEK293 cells - 24 hour (AID 1224875). Also: nearly all actives have a fitted effect of over 45% in size. Also: potency is read from the fitted curve at half-maximal effect. A digest of the protocol: as §2
Assay [13] can be described thus: A CellTox Green Cytotoxicity Assay to monitor cytotoxicity in HepG2 cells - 16 hour (AID 1224876). Also: nearly all actives have a fitted effect of over 45% in size. Also: potency is read from the fitted curve at half-maximal effect. The gist of the method: (§5)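 Read-out is fluorescence of a cyanine dye excluded from live cells that stains DNA of dead HepG2 cells, with signal proportional to cytotoxicity. Plates were read at 0, 8, 16, 24, 32 and 40 h after compound addition.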
Assay [14] in a line: A CellTox Green Cytotoxicity Assay to monitor cytotoxicity in HepG2 cells - 24 hour (AID 1224878). Also: nearly all actives have a fitted effect of over 45% in size. Also: potency is read from the fitted curve at half-maximal effect. A digest of the protocol: as §5
Assay [15] is described as follows: A CellTox Green Cytotoxicity Assay to monitor cytotoxicity in HepG2 cells - 40 hour (AID 1224879). Also: nearly all actives have a fitted effect of over 40% in size. Also: potency is read from the fitted curve at half-maximal effect. The gist of the method:
as §5

A short description of assay [16]: qHTS RealTime-Glo MT Cell Viability Assay in HEK293 cells - 0 hour (AID 1224880). A digest of the protocol:
as §4

The nature of assay [17]: qHTS assay to identify small molecule antagonists of the estrogen related receptor (ERR) signaling pathway from Tox21 library (AID 1224848). Also: nearly all actives have a fitted effect of over 50% in size. Also: potency is read from the fitted curve at half-maximal effect. The gist of the method:
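Screening used an ERR reporter line supplied by NTP, exposed for 18 h at 37 C to library compounds delivered in DMSO. Signal was luciferase luminescence developed with ONE-Glo at room temperature for 30 min.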

Assay [18] is described as follows: qHTS RealTime-Glo MT Cell Viability Assay in HepG2 cells - 24 hour (AID 1224867). Also: nearly all actives have a fitted effect of over 50% in size. The gist of the method: (§6)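 Real-time, nonlytic viability: 600 HepG2 cells/well mixed with NanoLuc enzyme plus prosubstrate; 5 h settle, compound (DMSO) added by pintool; luminescence monitored over 40 h at 37 C.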
The nature of assay [19]: qHTS RealTime-Glo MT Cell Viability Assay in HepG2 cells - 32 hour (AID 1224877). Also: nearly all actives have a fitted effect of over 55% in size. A digest of the protocol: as §6

The structures appear in SMILES notation. Values without a mark were called inactive. Results filed as inconclusive are left out. The source made the active and inactive calls. Unless noted, calls follow the shape of the dose curve; as a rule, active = well fitted curve in the direction sought with a large enough effect in the repeat runs; inconclusive = weak or mixed curves; inactive = no such curve, though single readings can be large; an effect the other way counts as inactive or inconclusive.
% is scaled to controls: 0 for no effect and ±100 for the full control effect.

Take `C=C/C(C)=C/C/C=C(\C)CCC=C(C)C`: the Potency entry in assay [1], in assay [3], in [5], in [6], in assay [7] and in assay [8] was “inactive” throughout. In addition, the Potency result in [9], in [10], in assay [12], in [13], in assay [14] and in assay [15] was “inactive” in each case. The Potency result in assay [16] was “inactive”. Moreover, the outcome in [2] was inactive. Also, the activity change, positive = activation in assay [4] was -20.3%. The max response in [11] is -7.52%.
As for `O=C=Nc1cccc(C(F)(F)F)c1`, the molecule was called inactive in assay [2]. Also, in [17], the Potency is 60.7 µM (active). Also, the activity change, positive = activation in assay [4] is -56.5%. The Potency result in assay [18], in assay [6], in assay [7], in assay [9], in [10] and in assay [19] was “inactive” throughout. Also, the Potency result in assay [14], in assay [15] and in [16] was “inactive” each time.
Regarding `Clc1cc(Cl)nc(Cl)n1`, the Potency result in assay [1], in assay [3], in assay [18], in assay [6], in assay [8] and in assay [9] was “inactive” throughout. For the same molecule, the Potency entry in assay [10], in assay [12], in [13], in assay [19], in assay [14] and in [15] was “inactive” throughout. Moreover, the Potency entry in assay [16] was “inactive”.
For the molecule `C/C=C\C/C=C/CCCCCCCCOC(C)=O`, the result in assay [2] was inactive. For the same molecule, the Potency result in assay [3], in [5], in assay [6], in [7], in assay [9] and in assay [10] was “inactive” in each case. Besides, the Potency result in assay [12], in [13], in assay [19], in [14], in [15] and in assay [16] was “inactive” in each case. In addition, in assay [4], the activity change, positive = activation is -15%. Moreover, the max response in [11] was -25.6%.
Take `CC(=O)Oc1ccc([N+](=O)[O-])cc1CCl`: in assay [2], the call was inactive. For the same molecule, the Potency entry in assay [3], in [17], in assay [18], in [6], in [7] and in assay [8] was “inactive” throughout. Further, the Potency result in assay [10], in assay [12], in assay [13], in assay [19], in [14] and in assay [15] was “inactive” each time. Moreover, in [16], the Potency entry was “inactive”. In assay [4], the activity change, positive = activation was -12.3%. The results for the Potency in [5], in assay [9] and in [11] were 3.89 µM (active), 6.16 µM (active) and 3.47 µM (active), respectively.
As for `C=C(C)CCCC(C)CCO` (stereo not drawn), the result in assay [2] was inactive. Further, the Potency entry in assay [3], in assay [18], in assay [5], in assay [6], in [7] and in assay [8] was “inactive” each time. Also, the Potency result in [9], in assay [10], in assay [12], in assay [13], in assay [19] and in assay [14] was “inactive” each time. The Potency result in assay [15] and in assay [16] was “inactive” in each case. In addition, the max response in assay [11] was -17.9%.
Take `CCOC(=O)c1ccc(I)cc1`: the result in assay [2] was inactive. Besides, the Potency result in assay [3], in [17], in [6], in assay [7], in assay [10] and in assay [13] was “inactive” each time. Also, the Potency result in [19], in assay [14], in [15] and in assay [16] was “inactive” throughout. Further, the activity change, positive = activation in assay [4] was -4.74%. Also, the max response in assay [11] was -24.8%. For the same molecule, the Potency in [12] was 35 µM (active).
For the molecule `CCC(=O)C1CC(C(C)C)CC=C1C` (stereo not drawn), the Potency entry in [3], in assay [17], in assay [5], in assay [6], in assay [7] and in assay [8] was “inactive” throughout. Besides, the Potency entry in assay [9], in [10], in assay [12], in [19], in assay [14] and in [15] was “inactive” throughout. For the same molecule, the Potency result in assay [16] is “inactive”. The activity change, positive = activation in assay [4] was 5.57%. Besides, the max response in assay [11] is 9.7%.
`Oc1c(I)cc(I)c2cccnc12`: the Potency result in [3], in assay [18], in assay [6], in assay [7], in assay [8] and in assay [9] was “inactive” throughout. Also, the Potency entry in assay [10], in [12], in assay [14], in assay [15] and in [16] was “inactive” each time. Further, the activity change, positive = activation in [4] is -8.8% [at 42.5 µM].
In the case of `Cc1ccc(OC(=O)c2ccccc2O)cc1`, the molecule was called inactive in [2]. Further, the Potency result in [17], in assay [18], in assay [5], in [6], in assay [7] and in assay [9] was “inactive” in each case. In addition, the Potency result in [10], in assay [12], in [13], in assay [19], in assay [14] and in [15] was “inactive” each time. Moreover, the Potency entry in assay [16] is “inactive”. Moreover, the activity change, positive = activation in [4] was 2.99%. For the same molecule, in assay [11], the max response was -11.7%.
Turning to `C[C@@H](CN(C)C)CN1c2ccccc2Sc2ccccc21`, in assay [2], the outcome was inactive. In addition, the Potency entry in assay [3], in [6], in assay [10] and in assay [12] was “inactive” in each case. The activity change, positive = activation in [4] is -18.9% [at 42.5 µM]. The Potency in assay [8] is 16.9 µM (active); in assay [11], 23.9 µM (active); in [13], 23.9 µM (active); in assay [14] it was 26.8 µM (active); in [15], 26.8 µM (active).
Consider `CCCCCCCCC(CCCCCC)C(=O)O` (stereo not drawn), for which the Potency entry in assay [1], in assay [18], in [6], in assay [7], in assay [8] and in assay [9] was “inactive” each time. The Potency entry in [10], in [12], in assay [13] and in [19] was “inactive” in each case. Also, in assay [4], the activity change, positive = activation was -27.5%. For the same molecule, the max response in [11] was -3.96%. For the same molecule, the Potency in assay [14] and in assay [15] was 61.6 µM (active) each time.
Take `CS(=O)(=O)c1ccc(-c2cn3ccccc3n2)cc1`: the outcome in assay [2] was inactive. The Potency in [3] is 31 µM (active). Further, the Potency result in [17], in [6], in [7], in assay [8], in assay [9] and in [12] was “inactive” throughout. In addition, the Potency entry in assay [13], in assay [19] and in [16] was “inactive” in each case.
